ADAM17 inh – inhibits human ADAM17; recombinant ADAM17, EDANS/DABCYL FRET peptide cleavage; inhibition, % at 6.95 µM; actives 0.83% (n = 370,000); AID 720648;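 active = inhibition above the mean of compounds lying between control limits plus 3 SD, set per campaign, cut at about 8.5% in these data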;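 also: 0% = DMSO-only wells as the low control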
Target sequence (P78536 215-824 limits assumed): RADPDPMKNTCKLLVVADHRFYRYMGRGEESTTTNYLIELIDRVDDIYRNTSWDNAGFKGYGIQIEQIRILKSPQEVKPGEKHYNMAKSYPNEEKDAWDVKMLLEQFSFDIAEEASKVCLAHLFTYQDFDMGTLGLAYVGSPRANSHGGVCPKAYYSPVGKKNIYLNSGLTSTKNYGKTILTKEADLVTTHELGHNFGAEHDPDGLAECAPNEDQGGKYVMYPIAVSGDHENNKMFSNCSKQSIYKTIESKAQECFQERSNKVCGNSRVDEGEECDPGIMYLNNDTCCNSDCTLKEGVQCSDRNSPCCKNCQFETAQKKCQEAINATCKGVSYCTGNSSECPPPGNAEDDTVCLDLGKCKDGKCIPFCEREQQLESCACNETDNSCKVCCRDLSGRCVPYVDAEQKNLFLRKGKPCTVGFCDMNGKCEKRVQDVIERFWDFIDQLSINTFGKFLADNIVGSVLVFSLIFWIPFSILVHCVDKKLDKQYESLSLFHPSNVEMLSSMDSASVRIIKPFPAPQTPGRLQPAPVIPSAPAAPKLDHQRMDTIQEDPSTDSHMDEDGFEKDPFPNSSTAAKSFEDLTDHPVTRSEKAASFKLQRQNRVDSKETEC
Rce1 inh – inhibitors of yeast Ras-converting enzyme; Q03530; yeast membranes, quenched prenylated peptide cleavage fluorescence; calls only; actives 0.27% (n = 290,000); AID 2563;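 active = fall in fluorescence gain of 50% or more versus controls, with final raw signal at or below 3038400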;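 also: plate controls were neutral control wells for no effect and wells lacking membranes for full effect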
ADAM10 inh – ADAM10 inhibition, QFRET primary screen | inhibition, % at 7 µM | actives 0.62% (n = 370,000) | O14672 | recombinant ADAM10, EDANS/DABCYL FRET peptide cleavage, 3 h;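 active = inhibition above a per-campaign cutoff equal to the mean of compounds falling between control-based bounds plus 3 SD, cut at about 20% in these data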;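 also: 0% = DMSO wells while the 100% control is not disclosed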
PLC-beta3 inh – inhibitors of human phospholipase C beta3 | Purified PLC-beta3, fluorogenic substrate, fluorescence | inhibition, % at 12.2 µM | actives 0.18% (n = 370,000); in the data active = inhibition above about 11%;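 also: 0% = median of compound wells on plate and 100% = full blocker control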
PLC-gamma1 inh – inhibitors of human phospholipase C gamma1 | AID 720700 | actives 0.84% (n = 370,000) | inhibition, % at 12.2 µM | purified PLC-gamma1, fluorogenic substrate, fluorescence; in the data active = inhibition above about 9.5%
ADAM10 confirm – confirmation of inhibitors of human ADAM10. shares compounds with ADAM10 inh. ADAM10 QFRET peptide cleavage, EDANS fluorescence. inhibition, % at 6.95 µM. actives 1% (n = 2,100). AID 743208;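 active = inhibition above about 20% chosen separately for each screening run, limit read from the data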;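 also: 0% = DMSO wells and 100% = marimastat wells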
ADAM17 ctr – counter-screen for ADAM10 exosite inhibitors: inhibitors of human ADAM17; ADAM17 QFRET peptide cleavage, EDANS fluorescence; inhibition, % at 6.95 µM; actives 0.5% (n = 2,100); shares compounds with ADAM10 inh;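 active = mean triplicate inhibition above the solvent-only control wells' mean plus 3 SD, cut at about 12% in these data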;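 also: 0% = DMSO wells and 100% = marimastat wells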
An asterisk follows results filed as active; i = inactive; / = not tested or not shown. Shown are actives, neighbours in structure and some others; about 2.1% of the full set was active somewhere.

SMILES | ADAM17 inh | Rce1 inh | ADAM10 inh | PLC-beta3 inh | PLC-gamma1 inh | ADAM10 confirm | ADAM17 ctr
COc1ccc(-c2n[nH]c(C(F)(F)F)c2-c2cc3ccccc3o2)c(O)c1 | 4 | i | 22* | -31 | -18 | 21* | 10
COc1ccc(CNC(=O)c2cccc(S(=O)(=O)N3CCN(c4ccc(F)cc4)CC3)c2)cc1 | 8 | / | 22* | -5 | 1 | 6 | 2
CCOC(=O)c1ccc(N2C(=O)c3n[nH]c(-c4ccco4)c3C2c2cccc([N+](=O)[O-])c2)cc1 (configuration not stated) | 7 | i | 33* | 2 | 13* | 6 | 2
CC(=O)Nc1ccc(CNc2nc3cc(-c4ccc(F)cc4)sc3c(=O)n2C)cc1 | -3 | / | -19 | 1 | -1 | / | /
COc1ccccc1-c1csc(C(O)c2cccc(Cl)c2)n1 (configuration not stated) | 8 | / | 23* | 4 | 3 | 6 | 2
CCOC(=O)c1c(N)sc(C(O)(C(F)(F)F)C(F)(F)F)c1-c1ccc(F)cc1 | 11* | i | 24* | -4 | 0 | 6 | 2
Cc1cc(-c2ccc(C(C)C)c(S(=O)(=O)N3CCOc4ccccc43)c2)on1 | -4 | i | 5 | -8 | 1 | / | /
COCC(=O)Nc1ccc([N+](=O)[O-])cc1OC | 0 | i | -1 | 3 | 2 | / | /
Cc1ccc(S(=O)(=O)N2C[C@H]3C(=O)C[C@@H](c4ccccc4)N(S(C)(=O)=O)[C@H]3C[C@H]2c2ccccc2)cc1 | 7 | / | 15 | -1 | 3 | / | /
O=C(NN1C(=O)C2C(c3ccccc3)C=CC(c3ccccc3)C2C1=O)c1cccc(Br)c1 (configuration not stated) | 8 | i | 21* | -12 | -9 | 10 | 5
CC(=O)Nc1ccc(NS(=O)(=O)c2cccc3ccccc23)cc1 | -1 | i | 0 | 1 | 3 | / | /
CCCCC(=O)NC(=S)Nc1ccc(S(=O)(=O)N2CCCC2)cc1 | 1 | i | 72* | 1 | 2 | 0 | 0
CN(C(=O)N1CCN(S(=O)(=O)c2ccccc2)CC1)c1ccccc1 | -2 | i | -1 | -1 | 0 | / | /
COc1cc(F)ccc1-c1csc(C(O)c2ccc(F)c(F)c2)n1 (configuration not stated) | 6 | / | 12 | -6 | -1 | / | /
Cc1cc(C)c2nc(NNC(=O)c3ccc(S(=O)(=O)N4CCc5ccccc5C4)cc3)sc2c1 | 7 | i | 14 | -95 | -73 | / | /
Nc1c(-c2ccccc2)c(CSc2nc3ccccc3[nH]2)nn1-c1ccc(Cl)cc1 | 4 | i | 29* | 4 | 12* | 5 | 3
C=CCN(Cc1ccc(Cl)s1)C(=O)c1cc(S(=O)(=O)N2CCOCC2)ccc1F | -1 | / | 0 | -4 | -4 | / | /
Nc1nc(N)c(-c2cccc(C(F)(F)F)c2)c(Cc2cccc(C(F)(F)F)c2)n1 | 15* | / | 37* | 1 | 4 | 1 | 0
CCn1c(SCC(=O)Nc2nc3ccccc3s2)nnc1-c1ccc(OC)cc1 | 1 | i | 20* | 5 | 3 | 0 | 1
OC(c1ccc(F)c(F)c1)c1nc(-c2ccc(Cl)cc2)cs1 (configuration not stated) | 7 | / | 20* | -3 | 0 | 4 | 1
COC(=O)c1ccc(Oc2ccc(S(=O)(=O)N3CCCCC3)cc2N)cc1 | 0 | i | 10 | -8 | 2 | / | /
N#CC1=C(N)NC(SCc2ccc(Br)cc2)=C(C#N)C12CCCCC2 | 8 | i | 25* | 0 | -1 | 9 | 2
CC(=O)N[C@@H](Cc1c[nH]c2ccccc12)C(=O)OCc1cc(C(F)(F)F)cc(C(F)(F)F)c1 | 3 | / | 24* | -1 | 1 | -1 | -1
Cc1ccc([C@@H]2CC(=O)[C@@H]3CN(S(=O)(=O)c4ccc(C)cc4)[C@H](c4ccc(Cl)cc4)C[C@@H]3N2S(=O)(=O)c2ccc(C)cc2)cc1 | 1 | / | -8 | 1 | 2 | / | /
O=C(NCCOc1ccccc1)c1cccc(S(=O)(=O)N2CCN(Cc3ccccc3)CC2)c1 | 7 | / | 24* | 5 | 4 | 4 | 1
SMILES | ADAM17 inh | Rce1 inh | ADAM10 inh | PLC-beta3 inh | PLC-gamma1 inh | ADAM10 confirm | ADAM17 ctr
Cc1ccc2c(c1)NC(=O)[C@@]1(C)[C@@H](c3ccccc3)[C@H]3COc4ccccc4[C@@H]3N1C2=O | 4 | / | 27* | -1 | -2 | 10 | 3
CC1(C)CC2CC(C)(CN2C(=O)c2cc(-c3ccc(O)cc3)on2)C1 (configuration not stated) | 7 | i | 22* | -8 | 2 | 4 | 0
O=C(c1cc(-c2ccccc2)n[nH]1)N1CCc2c([nH]c3ccccc23)C1c1ccccn1 (configuration not stated) | 5 | i | 27* | -1 | -2 | 6 | 3
Cc1noc(C)c1S(=O)(=O)Nc1ccc2c(c1)CC(=O)N([C@H](C)CO)C[C@H](C)[C@@H](CN(C)CC1CC1)O2 | -7 | / | 2 | 1 | 0 | / | /
CCCCn1c(N)c(N(CCOC)C(=O)c2cc(C)oc2C)c(=O)[nH]c1=O | -7 | i | 51* | -6 | -7 | 1 | 2
O=C(CCC(=O)Nc1ccccc1Cl)NNC(=S)Nc1ccccc1C(F)(F)F | 6 | i | 28* | -4 | -1 | 6 | 3
COc1ccc(C(=O)NC(=S)NNC(=O)c2cnccn2)cc1 | 0 | i | 6 | 2 | 2 | / | /
CCN(c1ccccc1)S(=O)(=O)c1ccc(Cl)c(NC(=O)CSc2ncn[nH]2)c1 | 2 | i | 23* | 2 | 2 | 3 | 3
CCCCn1c(N)c(N(CCC(C)C)C(=O)c2ccc(N3CCCC3=O)cc2)c(=O)[nH]c1=O | -3 | i | 63* | -3 | -4 | 4 | 3
COc1ccc(N2C(=O)N3[C@H](c4ccc(Br)cc4)[C@@H]4C(=O)N(C(C)(C)C)C(=O)[C@@H]4[C@]3(Cc3ccccc3)C2=O)cc1 | 7 | i | 24* | 4 | 3 | 4 | 1
O=C1/C(=C/c2cccs2)N=C(c2cccs2)N1Nc1ccccc1 | 5 | i | 25* | -12 | -9 | 8 | 2
O=c1[nH]c(C2CCN(S(=O)(=O)c3ccc(F)cc3)CC2)nc2c1nnn2Cc1ccc2c(c1)OCCO2 | 1 | i | 23* | -9 | 7 | 2 | 1
CC1(C(=O)NS(=O)(=O)C2CC2)CCCN(C(=O)c2cccs2)C1 (configuration not stated) | 1 | / | 1 | -1 | 2 | / | /
O=C(NNC(=O)c1ccccc1OCc1ccccc1Cl)c1csc(N2CCOCC2)n1 | 2 | i | -5 | -6 | 0 | / | /
Cc1ccc(S(=O)(=O)c2ccc(NC(=O)c3c(F)cccc3F)cc2)cc1 | 7 | i | 24* | -3 | 0 | 0 | 1
CC#CCN1c2ccccc2[C@]23C[C@@H](C(=O)OC)N(C(=O)NC4CCCCC4)C2=NC(C(=O)OC)=C(C(=O)OC)[C@H]13 | 3 | i | 0 | 10 | 3 | / | /

Screens (PubChem)
